This note sets out measurements from the supplement of paper PMC8866396.

Molecules are shown by their SMILES. ± gives the standard deviation of the averaged measurements.

In the assay the test system is IL-6-GFP PC-9GR. Nature of the assay: cell viability (CCK-8 OD) relative to DMSO control (fraction of control); higher = more viable cells. The note with it: compound concentration: 10 uM; treatment time: 48 h. Summed up:
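In 96-well plates, 3000 cells/well of PC-9 or PC-9GR lung cancer cells with lentiviral IL-6-GFP overexpression received each compound of a purchased 510-compound library at a final 10 μM for 48 h. Viability, measured by CCK-8 absorbance, is each well's optical density relative to the vehicle control well. Data come from two independent replicates.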
In the case of `COC(=O)CC(O)(CCCC(C)(C)O)C(=O)OC1C(OC)=CC23CCCN2CCc2cc4c(cc2C13)OCO4` (centres undefined) [Homoharringtonine], the cell viability stood at 0.275 ± 0.17.
Under `O=C(O)c1ccccc1OP(=O)(O)O` [Fosfosal] stands 0.943 ± 0.088; under `CC#CCn1c(N2CCCC(N)C2)nc2c1c(=O)n(Cc1nc(C)c3ccccc3n1)c(=O)n2C` (centres undefined) [Linagliptin], 0.849 ± 0.11.
To `CC1CC2C3CC(F)C4=CC(=O)C=CC4(C)C3(F)C(O)CC2(C)C1(OC(=O)c1ccco1)C(=O)SCF` (centres undefined) [fluticasone furoate] belongs 0.711 ± 0.089; to `CC(=O)OCC(=O)C1(O)C(C)CC2C3CCC4=CC(=O)C=CC4(C)C3(F)C(O)CC21C` (centres undefined) [Dexamethasone Acetate], 0.9 ± 0.23; to `Oc1ccc(/C=C/c2cc(O)cc(O)c2)cc1` [Resveratrol], 1.38 ± 0.065.
Consider `Nc1nnc(-c2cccc(Cl)c2Cl)c(N)n1` [Lamotrigine], for which the cell viability was found to be 1.12 ± 0.3.
Compound `OCC1OC(c2ccc(F)c(Cc3cc4ccccc4s3)c2)C(O)C(O)C1O` (centres undefined) [Ipragliflozin (ASP1941)] yielded a cell viability of 0.779 ± 0.068.
Under `Cc1cnc(Nc2ccc(OCCN3CCCC3)cc2)nc1Nc1cccc(S(=O)(=O)NC(C)(C)C)c1` stands 0.186 ± 0.081; under `Cc1ccc(Nc2nccc(N(C)c3ccc4c(C)n(C)nc4c3)n2)cc1S(N)(=O)=O` [Pazopanib], 0.795 ± 0.041.
For `CCOC(=O)c1ccc(C#Cc2ccc3c(c2)C(C)(C)CCS3)nc1` [Tazarotene], the cell viability worked out at 1.32 ± 0.14.
`CCC(C)C(=O)OC1CC(O)C=C2C=CC(C)C(CCC(O)CC(O)CC(=O)[O-])C21.[Na+]` (centres undefined) [Pravastatin sodium] returned a cell viability of 0.932 ± 0.038.
Compound `O=NN(CCCl)C(=O)NC1CCCCC1` [Lomustine] showed a cell viability of 1.05 ± 0.07.
To `CN1C(C(=O)Nc2ccccn2)=C(O)c2sc(Cl)cc2S1(=O)=O` [Lornoxicam] belongs 0.71 ± 0.3; to `CC(C)C(=O)Nc1ccc([N+](=O)[O-])c(C(F)(F)F)c1` [Flutamide], 1.18 ± 0.054.
In turn, `CNC(=O)c1ccccc1Sc1ccc2c(/C=C/c3ccccn3)n[nH]c2c1` [Axitinib] came in with a cell viability of 0.712 ± 0.0072.
In the case of `Cl.NC1=NCC2c3ccccc3Cc3ccccc3N12` (centres undefined) [Epinastine HCl], the cell viability was determined as 0.9943 ± 0.0026.
Under `CN(C)CCC(c1ccc(Br)cc1)c1ccccn1.O=C(O)/C=C\C(=O)O` (centres undefined) [Brompheniramine hydrogen maleate] stands 1.17 ± 0.23; under `O=C(OCCOCCO)c1ccccc1Nc1cccc(C(F)(F)F)c1` [Etofenamate], 1.01 ± 0.29; under `C=C(NC(=O)C(=C)NC(=O)c1csc(C2=NC3c4csc(n4)C4NC(=O)c5csc(n5)C(C(C)(O)C(C)O)NC(=O)C5CSC(=N5)/C(=C/C)NC(=O)C(C(C)O)NC(=O)c5csc(n5)C3(CC2)NC(=O)C(C)NC(=O)C(=C)NC(=O)C(C)NC(=O)C(C(C)CC)NC2C=Cc3c(C(C)O)cc(nc3C2O)C(=O)OC4C)n1)C(N)=O` (centres undefined) [Thiostrepton], 0.184 ± 0.083.
In turn, `CN(C)CCN1C(=O)c2cccc3cc(N)cc(c23)C1=O` [Amonafide] gave a cell viability of 0.534 ± 0.025.
To `CCC1(O)CC2CN(CCc3c([nH]c4ccccc34)C(C(=O)OC)(c3cc4c(cc3OC)N(C=O)C3C(O)(C(=O)OC)C(OC(C)=O)C5(CC)C=CCN6CCC43C65)C2)C1` (centres undefined) [Vincristine] belongs 0.556 ± 0.22; to `Cc1cnc(C(=O)NC2CCCCC/C=C\C3CC3(C(=O)NS(=O)(=O)C3CC3)NC(=O)C3CC(Oc4nc5ccccc5c5ccccc45)CN3C2=O)cn1` (centres undefined) [Paritaprevir (ABT-450)], 0.779 ± 0.2.
Under `CCC(C)(Oc1ccc(C2(c3ccc(OC(C)(CC)C(=O)O)cc3)CCCCC2)cc1)C(=O)O` (centres undefined) [Clinofibrate] stands 1.17 ± 0.14; under `CCOc1ccccc1OCCNC(C)Cc1ccc(OC)c(S(N)(=O)=O)c1` (centres undefined) [Tamsulosin], 1.37 ± 0.042; under `Nc1ncn(C2OC(CO)C(O)C2O)c(=O)n1` (centres undefined) [Azacitidine], 1.04 ± 0.077.
To `Nc1ccccc1NC(=O)c1ccc(CNC(=O)OCc2cccnc2)cc1` [Entinostat (MS-275)] belongs 0.59 ± 0.036; to `FC(F)(F)c1ccc(CNc2ccc(Cc3c[nH]c4ncc(Cl)cc34)cn2)cn1` [Pexidartinib (PLX3397)], 0.789 ± 0.2.
In the case of `COC1CC2CCC(C)C(O)(O2)C(=O)C(=O)N2CCCCC2C(=O)OC(C(C)CC2CCC(OCCO)C(OC)C2)CC(=O)C(C)/C=C(\C)C(O)C(OC)C(=O)C(C)CC(C)/C=C/C=C/C=C/1C` (centres undefined) [Everolimus (RAD001)], the cell viability is 0.985 ± 0.068.
Under `Cc1cn(-c2cc(NC(=O)c3ccc(C)c(Nc4nccc(-c5cccnc5)n4)c3)cc(C(F)(F)F)c2)cn1` [Nilotinib (AMN-107)] stands 1.22 ± 0.089; under `CCC1(O)C(=O)OCc2c1cc1n(c2=O)Cc2cc3c(CN(C)C)c(O)ccc3nc2-1.Cl` (centres undefined) [Topotecan HCl], 0.451 ± 0.033; under `CC(CCC(=O)NCCS(=O)(=O)O)C1CCC2C3C(O)CC4CC(O)CCC4(C)C3CCC12C` (centres undefined) [Tauroursodeoxycholic Acid (TUDCA)], 1.2 ± 0.37.
Under `O=C(O)CCC(=O)c1ccc(-c2ccccc2)cc1` [Fenbufen] stands 1 ± 0.06; under `COC(=O)C(Cc1ccccc1)NC(=O)C(N)CC(=O)O` (centres undefined) [Aspartame], 1.08 ± 0.091; under `CNC(=O)c1cc(Oc2ccc(NC(=O)Nc3ccc(Cl)c(C(F)(F)F)c3)cc2)ccn1` [Sorafenib], 0.634 ± 0.37.
To `CCC(=O)OC1(C(=O)SCF)C(C)CC2C3CC(F)C4=CC(=O)C=CC4(C)C3(F)C(O)CC21C` (centres undefined) [Fluticasone propionate] belongs 1.06 ± 0.43; to `Cc1c(Cl)cccc1Nc1ccccc1C(=O)O` [Tolfenamic Acid], 1.39 ± 0.44; to `CC(C)Cc1ccc(C(C)C(=O)OCc2ccccn2)cc1` (centres undefined) [Ibuprofen piconol], 1.43 ± 0.54.
As to `O=C([O-])CC(O)(CC(=O)[O-])C(=O)[O-].O=C([O-])CC(O)(CC(=O)[O-])C(=O)[O-].[BiH6+3].[K+].[K+].[K+]` [Gastrodenol], the cell viability stood at 0.722 ± 0.25.
